{"source": "PubChem BioAssay (NCATS)", "key": {"[1]": {"experiment": "Confirmatory qHTS for activators (rescue) of SARS-CoV-2 Cytopathic Effect (CPE) (AID 1508606); also: nearly all actives have a fitted effect of over 70% in size; also: potency is read from the fitted curve at half-maximal effect", "settings": "Vero E6 SARS-CoV-2 CPE rescue, viability luminescence; series mostly up to 20 µM"}, "[2]": {"experiment": "Primary qHTS for inhibitors of MERS-S pseudo-typed particle cell entry (AID 1479149); also: nearly all actives have a fitted effect of over 60% in size; also: potency is read from the fitted curve at half-maximal effect", "settings": "MERS-S pseudotyped particle entry, luciferase; series mostly up to 57.1 µM"}, "[3]": {"experiment": "Primary qHTS for Vero E6 cytotoxicity: counterscreen for inhibitors of SARS-S pseudo-typed particle cell entry (AID 1479150); also: potency is read from the fitted curve at half-maximal effect", "settings": "cell viability; series mostly up to 57.1 µM"}, "[4]": {"experiment": "Confirmatory qHTS for VERO E6 Cytotoxicity Assay: Counterscreen for SARS-CoV-2 CPE Assay (AID 1508605); also: nearly all actives have a fitted effect of over 60% in size; also: potency is read from the fitted curve at half-maximal effect", "settings": "cell viability luminescence; series mostly up to 20 µM"}, "[5]": {"experiment": "Primary qHTS for Huh7 cytotoxicity: counterscreen for inhibitors of MERS-S pseudotyped particle cell entry (AID 1479147)", "settings": "cell viability read-out; series mostly up to 57.1 µM"}}, "note": "Records with an inconclusive call do not appear. Where a call stands in place of a potency, no number is given. Activity calls are given as the source filed them. Calls follow the shape of the full dose curve.", "data": [{"molecule": "COC(=O)[C@H]1[C@H]2C[C@@H]3c4[nH]c5cc(OC)ccc5c4CCN3C[C@H]2C[C@@H](OC(=O)/C=C/c2ccc(O)c(OC)c2)[C@@H]1OC", "values": [{"measurement": "Potency", "setting": "[1]", "result": "12.6 µM (active)"}]}, {"molecule": "NC(=O)C1(N2CCCCC2)CCN(CCCN2c3ccccc3CCc3ccc(Cl)cc32)CC1", "values": [{"measurement": "Potency", "setting": "[2]", "result": "12.6 µM (active)"}]}, {"molecule": "O=C(CCC1CCN(Cc2ccccc2)CC1)c1ccc2c(c1)NCCCC2", "values": [{"measurement": "Potency", "setting": "[3]", "result": "inactive"}, {"measurement": "Potency", "setting": "[4]", "result": "inactive"}]}, {"molecule": "O=C(CCCN1CCN(c2ccc(F)cc2)CC1)NC1c2ccccc2CSc2ccccc21", "note": "(centres undefined)", "values": [{"measurement": "Potency", "setting": "[5]", "result": "inactive"}, {"measurement": "Potency", "setting": "[3]", "result": "inactive"}, {"measurement": "Potency", "setting": "[4]", "result": "inactive"}, {"measurement": "Potency", "setting": "[1]", "result": "inactive"}]}, {"molecule": "O=c1[nH]c2ccccc2n1CCCN1CCN(C(c2ccccc2)c2ccccc2)CC1", "values": [{"measurement": "Potency", "setting": "[5]", "result": "inactive"}, {"measurement": "Potency", "setting": "[3]", "result": "inactive"}, {"measurement": "Potency", "setting": "[1]", "result": "11.2 µM (active)"}]}, {"molecule": "CN(C(=O)CN(CCO)CC(=O)N(C)C(C)(C)Cc1ccccc1)C(C)(C)Cc1ccccc1", "values": [{"measurement": "Potency", "setting": "[3]", "result": "inactive"}]}, {"molecule": "CCCCC1C(=O)N(c2ccccc2)N(c2ccc(O)cc2)C1=O", "note": "(centres undefined)", "values": [{"measurement": "Potency", "setting": "[3]", "result": "22.4 µM (active)"}]}, {"molecule": "CCC(=O)c1ccc2c(c1)N(CCCN(C)C)c1ccccc1S2", "values": [{"measurement": "Potency", "setting": "[3]", "result": "inactive"}, {"measurement": "Potency", "setting": "[4]", "result": "inactive"}, {"measurement": "Potency", "setting": "[1]", "result": "11.2 µM (active)"}]}, {"molecule": "O=C1NCCN1CCN1CCC(c2cn(-c3ccc(F)cc3)c3ccc(Cl)cc23)CC1", "values": [{"measurement": "Potency", "setting": "[2]", "result": "8.91 µM (active)"}]}, {"molecule": "Fc1ccc(C(c2ccc(F)cc2)N2CCN(C/C=C/c3ccccc3)CC2)cc1", "values": [{"measurement": "Potency", "setting": "[5]", "result": "inactive"}, {"measurement": "Potency", "setting": "[3]", "result": "inactive"}, {"measurement": "Potency", "setting": "[4]", "result": "inactive"}, {"measurement": "Potency", "setting": "[1]", "result": "11.2 µM (active)"}]}, {"molecule": "O=c1c(-c2ccccc2)c1-c1ccccc1", "values": [{"measurement": "Potency", "setting": "[3]", "result": "inactive"}]}, {"molecule": "CCN(CC)CCOc1ccc2c(c1)C(=O)c1cc(OCCN(CC)CC)ccc1-2", "values": [{"measurement": "Potency", "setting": "[4]", "result": "11.2 µM (active)"}]}, {"molecule": "CN1CCN(CCCN2c3ccccc3Sc3ccc(S(=O)(=O)N(C)C)cc32)CC1", "values": [{"measurement": "Potency", "setting": "[4]", "result": "inactive"}]}, {"molecule": "CCCCOc1ccc(C(=O)CCN2CCCCC2)cc1", "values": [{"measurement": "Potency", "setting": "[3]", "result": "inactive"}]}, {"molecule": "COc1cc(N)c(Cl)cc1C(=O)NC1CCN(CCCOc2ccc(F)cc2)CC1OC", "note": "(centres undefined)", "values": [{"measurement": "Potency", "setting": "[3]", "result": "inactive"}]}, {"molecule": "CCN(CC)CCCC(C)Nc1c2ccc(Cl)cc2nc2ccc(OC)cc12", "note": "(centres undefined)", "values": [{"measurement": "Potency", "setting": "[4]", "result": "11.2 µM (active)"}, {"measurement": "Potency", "setting": "[1]", "result": "inactive"}]}, {"molecule": "COc1ccc(CCN2CCC(Nc3nc4ccccc4n3Cc3ccc(F)cc3)CC2)cc1", "values": [{"measurement": "Potency", "setting": "[2]", "result": "12.6 µM (active)"}]}, {"molecule": "CC(C)OC(=O)C(C(=O)OC(C)C)=C1SC=CS1", "values": [{"measurement": "Potency", "setting": "[2]", "result": "inactive"}, {"measurement": "Potency", "setting": "[3]", "result": "inactive"}]}, {"molecule": "CN1CCCN(C(c2ccccc2)c2ccc(Cl)cc2)CC1", "note": "(centres undefined)", "values": [{"measurement": "Potency", "setting": "[3]", "result": "inactive"}, {"measurement": "Potency", "setting": "[1]", "result": "10 µM (active)"}]}, {"molecule": "c1ccc(-c2ccc(C(c3ccccc3)n3ccnc3)cc2)cc1", "note": "(centres undefined)", "values": [{"measurement": "Potency", "setting": "[5]", "result": "inactive"}, {"measurement": "Potency", "setting": "[4]", "result": "inactive"}]}, {"molecule": "CC(C(O)c1ccccc1)N(C)CCOC(c1ccccc1)c1ccccc1", "note": "(centres undefined)", "values": [{"measurement": "Potency", "setting": "[2]", "result": "22.4 µM (active)"}, {"measurement": "Potency", "setting": "[3]", "result": "inactive"}, {"measurement": "Potency", "setting": "[4]", "result": "inactive"}, {"measurement": "Potency", "setting": "[1]", "result": "10 µM (active)"}]}, {"molecule": "CCCCCCCCCCCCCCCC[N+](C)(C)CCN(Cc1ccc(OC)cc1)c1ncccn1", "values": [{"measurement": "Potency", "setting": "[2]", "result": "10 µM (active)"}]}, {"molecule": "CCN(CC)CCNc1ccc(CO)c2sc3ccccc3c(=O)c12", "values": [{"measurement": "Potency", "setting": "[4]", "result": "10 µM (active)"}, {"measurement": "Potency", "setting": "[1]", "result": "inactive"}]}, {"molecule": "COC(=O)C1=C(C)NC(C)=C(C(=O)O[C@@H]2CCCN(Cc3ccccc3)C2)[C@@H]1c1cccc([N+](=O)[O-])c1", "values": [{"measurement": "Potency", "setting": "[4]", "result": "11.2 µM (active)"}, {"measurement": "Potency", "setting": "[1]", "result": "inactive"}]}, {"molecule": "CC(C)COCC(CN(Cc1ccccc1)c1ccccc1)N1CCCC1", "note": "(centres undefined)", "values": [{"measurement": "Potency", "setting": "[2]", "result": "8.91 µM (active)"}, {"measurement": "Potency", "setting": "[3]", "result": "inactive"}, {"measurement": "Potency", "setting": "[4]", "result": "inactive"}, {"measurement": "Potency", "setting": "[1]", "result": "11.2 µM (active)"}]}, {"molecule": "CN1CCCC(n2nc(Cc3ccc(Cl)cc3)c3ccccc3c2=O)CC1", "note": "(centres undefined)", "values": [{"measurement": "Potency", "setting": "[3]", "result": "inactive"}]}, {"molecule": "NC(N)=N/N=C/c1c(Cl)cccc1Cl", "values": [{"measurement": "Potency", "setting": "[3]", "result": "inactive"}]}, {"molecule": "CN(C)CCCN1c2ccccc2Sc2ccc(C(F)(F)F)cc21", "values": [{"measurement": "Potency", "setting": "[1]", "result": "10 µM (active)"}]}, {"molecule": "O=C(CCCN1CCC(O)(c2ccc(Br)cc2)CC1)c1ccc(F)cc1", "values": [{"measurement": "Potency", "setting": "[3]", "result": "inactive"}]}, {"molecule": "COc1ccc2cc1Oc1ccc(cc1)C[C@H]1c3c(cc4c(c3Oc3cc5c(cc3OC)CCN(C)[C@@H]5C2)OCO4)CCN1C", "values": [{"measurement": "Potency", "setting": "[2]", "result": "3.55 µM (active)"}, {"measurement": "Potency", "setting": "[4]", "result": "11.2 µM (active)"}, {"measurement": "Potency", "setting": "[1]", "result": "1 µM (active)"}]}, {"molecule": "O=C1NC2CCCCN2C12CCN(CCCN1c3ccccc3CCc3ccc(Cl)cc31)CC2", "note": "(centres undefined)", "values": [{"measurement": "Potency", "setting": "[2]", "result": "12.6 µM (active)"}, {"measurement": "Potency", "setting": "[3]", "result": "inactive"}]}, {"molecule": "CC1=CC(=O)c2ccccc2C1=O", "values": [{"measurement": "Potency", "setting": "[3]", "result": "inactive"}]}, {"molecule": "CCN(CC)CCOc1ccc(/C(=C(\\Cl)c2ccccc2)c2ccccc2)cc1", "values": [{"measurement": "Potency", "setting": "[3]", "result": "inactive"}]}, {"molecule": "Cc1ccc2nc(N)[nH]c(=O)c2c1Sc1ccncc1", "values": [{"measurement": "Potency", "setting": "[3]", "result": "inactive"}]}, {"molecule": "CCCN(CCC)C(=O)C(CCC(=O)OCCCN1CCN(CCOC(=O)Cc2c(C)n(C(=O)c3ccc(Cl)cc3)c3ccc(OC)cc23)CC1)NC(=O)c1ccccc1", "note": "(centres undefined)", "values": [{"measurement": "Potency", "setting": "[5]", "result": "inactive"}, {"measurement": "Potency", "setting": "[3]", "result": "inactive"}, {"measurement": "Potency", "setting": "[4]", "result": "inactive"}, {"measurement": "Potency", "setting": "[1]", "result": "10 µM (active)"}]}, {"molecule": "O=C(Oc1cccc2cccnc12)c1ccccc1", "values": [{"measurement": "Potency", "setting": "[2]", "result": "12.6 µM (active)"}, {"measurement": "Potency", "setting": "[3]", "result": "5.62 µM (active)"}]}, {"molecule": "CCC(C)(C)c1ccc(CC(C)CN2C[C@@H](C)O[C@@H](C)C2)cc1", "note": "(some centres undefined)", "values": [{"measurement": "Potency", "setting": "[3]", "result": "inactive"}]}, {"molecule": "CC1CCCCN1CCCOC(=O)c1ccc(OC2CCCCC2)cc1", "note": "(centres undefined)", "values": [{"measurement": "Potency", "setting": "[5]", "result": "inactive"}, {"measurement": "Potency", "setting": "[3]", "result": "inactive"}, {"measurement": "Potency", "setting": "[4]", "result": "inactive"}, {"measurement": "Potency", "setting": "[1]", "result": "8.91 µM (active)"}]}, {"molecule": "CCCCN(CCCC)CCC(O)c1cc2c(Cl)cc(Cl)cc2c2cc(C(F)(F)F)ccc12", "note": "(centres undefined)", "values": [{"measurement": "Potency", "setting": "[5]", "result": "inactive"}, {"measurement": "Potency", "setting": "[3]", "result": "inactive"}, {"measurement": "Potency", "setting": "[1]", "result": "3.55 µM (active)"}]}]}
